Reference: PubChem BioAssay (Tox21)
Results filed as inconclusive are left out. The source made the active and inactive calls. Unless noted, calls follow the shape of the dose curve; as a rule, active = well fitted curve in the direction sought with a large enough effect in the repeat runs; inconclusive = weak or mixed curves; inactive = no such curve, though single readings can be large; an effect the other way counts as inactive or inconclusive.

Columns and labels:
[1] = qHTS assay to identify small molecule antagonists of the glucocorticoid receptor (GR) signaling pathway - cell viability counter screen (AID 720693); also: nearly all actives have a fitted effect of over 55% in size
[2] = qHTS assay for identifying genotoxic compounds that show differential cytotoxicity against isogenic chicken DT40 cell lines with known DNA damage response pathways - wild type cell line (AID 743012); also: nearly all actives have a fitted effect of over 60% in size; also: potency is read from the fitted curve at half-maximal effect
In short: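 300 wt DT40 cells/well; cpd (DMSO) pintool-transferred after ~0.5 h at 37 C/5% CO2; 40 h incubation; CellTiter-Glo added, 30 min RT; luminescence read.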

[3] = qHTS assay for identifying genotoxic compounds that show differential cytotoxicity against isogenic chicken DT40 cell lines with known DNA damage response pathways - Rev3 mutant cell line (AID 743014); also: nearly all actives have a fitted effect of over 55% in size; also: potency is read from the fitted curve at half-maximal effect
[4] = qHTS assay for identifying genotoxic compounds that show differential cytotoxicity against isogenic chicken DT40 cell lines with known DNA damage response pathways - Rad54/Ku70 mutant cell line (AID 743015); also: nearly all actives have a fitted effect of over 60% in size; also: potency is read from the fitted curve at half-maximal effect
[5] = qHTS assay to identify small molecule antagonists of the androgen receptor (AR) signaling pathway - cell viability counter screen (AID 743033; also: nearly all actives have a fitted effect of over 45% in size)
[6] = qHTS assay to identify small molecule antagonists of the androgen receptor (AR) signaling pathway using the MDA cell line - cell viability counter screen (AID 743041; also: nearly all actives have a fitted effect of over 45% in size)
In short: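 Compound exposure lasted 16 h at 37C in MDA-kb2 AR-luc cells stimulated with R1881. Protease-based CellTiter-Fluor reagent was applied for the final 30 min and fluorescence measured.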

[7] = qHTS assay to identify small molecule antagonists of the thyroid receptor (TR) signaling pathway - cell viability counter screen (AID 743064); also: nearly all actives have a fitted effect of over 50% in size
In short: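 Rat GH3 pituitary tumor cells stably expressing two TR response elements driving luciferase were plated, rested 4 h, then dosed with library compounds and T3 (1 nM final). After 23.5 h at 37 °C, CellTiter-Fluor was added for 30 min and fluorescence recorded.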

[8] = qHTS assay to identify small molecule antagonists of the thyroid receptor (TR) signaling pathway (AID 743065); also: series mostly up to about 70 µM; nearly all actives have a fitted effect of over 55% in size
In short: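 GH3.TRE-Luc rat pituitary cells (two TREs driving luciferase) were dosed with compound, then stimulated with 1 nM T3 (final) for 23.5 h at 37 C. ONE-Glo luminescence was the read-out, with CellTiter-Fluor fluorescence as the cytotoxicity counter-screen.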

[9] = tested on: thyroid hormone receptor (rat, GH3 cells); experiment: qHTS assay to identify small molecule agonists of the thyroid receptor (TR) signaling pathway (AID 743066; calls by dose curve)
[10] = target: Estrogen receptor (Homo sapiens) (UniProt P03372); experiment: qHTS assay to identify small molecule antagonists of the estrogen receptor alpha (ER-alpha) signaling pathway (AID 743069; active = well fitted curve in the direction sought with a large enough effect in the signal ratio in the repeat runs, not every such curve was filed as active; the % refers to the signal ratio)
Estrogen receptor (Homo sapiens), sequence (P03372 whole entry, looked up): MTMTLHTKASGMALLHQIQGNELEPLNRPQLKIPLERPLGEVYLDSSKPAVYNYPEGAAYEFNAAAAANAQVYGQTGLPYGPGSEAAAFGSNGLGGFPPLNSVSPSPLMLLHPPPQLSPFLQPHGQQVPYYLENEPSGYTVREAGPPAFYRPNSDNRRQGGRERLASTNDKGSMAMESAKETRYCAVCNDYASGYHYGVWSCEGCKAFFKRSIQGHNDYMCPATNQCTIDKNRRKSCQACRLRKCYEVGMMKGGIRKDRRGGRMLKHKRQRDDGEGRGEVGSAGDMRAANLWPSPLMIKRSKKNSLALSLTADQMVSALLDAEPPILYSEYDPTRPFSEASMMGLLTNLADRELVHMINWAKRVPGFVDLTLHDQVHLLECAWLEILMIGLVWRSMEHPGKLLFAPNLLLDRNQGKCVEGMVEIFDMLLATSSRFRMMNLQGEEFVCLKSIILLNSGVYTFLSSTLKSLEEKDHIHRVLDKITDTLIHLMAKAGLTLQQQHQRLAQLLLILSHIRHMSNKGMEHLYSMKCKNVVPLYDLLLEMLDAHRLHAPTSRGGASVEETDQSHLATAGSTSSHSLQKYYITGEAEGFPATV
In short: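 In this cell-based reporter format, GripTite HEK293 cells harbouring ER-alpha-UAS-bla were grown overnight with 2% charcoal-stripped FBS, dosed with DMSO-dissolved compounds, then challenged with 17beta-estradiol. After 18 hr at 37C, beta-lactamase activity was detected by FRET fluorescence.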

[11] = qHTS assay to identify small molecule antagonists of the estrogen receptor alpha (ER-alpha) signaling pathway - cell viability counter screen (AID 743074; calls by dose curve; also: nearly all actives have a fitted effect of over 45% in size)
[12] = target: Estrogen receptor (Homo sapiens) (UniProt P03372); experiment: qHTS assay to identify small molecule agonists of the estrogen receptor alpha (ER-alpha) signaling pathway (AID 743075; calls by dose curve)
[13] = qHTS assay to identify small molecule antagonists of the estrogen receptor alpha (ER-alpha) signaling pathway using the BG1 cell line - cell viability counter screen (AID 743081);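 also: compound given together with 17beta-estradiol as the ER stimulus; series mostly up to about 70 µM; nearly all actives have a fitted effect of over 45% in size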
Aromatase (Homo sapiens) = Aromatase (Homo sapiens) (UniProt P11511); experiment: qHTS assay to identify aromatase inhibitors (AID 743083); also: series mostly up to about 70 µM; nearly all actives have a fitted effect of over 55% in size
Aromatase (Homo sapiens), sequence (P11511 whole entry, looked up): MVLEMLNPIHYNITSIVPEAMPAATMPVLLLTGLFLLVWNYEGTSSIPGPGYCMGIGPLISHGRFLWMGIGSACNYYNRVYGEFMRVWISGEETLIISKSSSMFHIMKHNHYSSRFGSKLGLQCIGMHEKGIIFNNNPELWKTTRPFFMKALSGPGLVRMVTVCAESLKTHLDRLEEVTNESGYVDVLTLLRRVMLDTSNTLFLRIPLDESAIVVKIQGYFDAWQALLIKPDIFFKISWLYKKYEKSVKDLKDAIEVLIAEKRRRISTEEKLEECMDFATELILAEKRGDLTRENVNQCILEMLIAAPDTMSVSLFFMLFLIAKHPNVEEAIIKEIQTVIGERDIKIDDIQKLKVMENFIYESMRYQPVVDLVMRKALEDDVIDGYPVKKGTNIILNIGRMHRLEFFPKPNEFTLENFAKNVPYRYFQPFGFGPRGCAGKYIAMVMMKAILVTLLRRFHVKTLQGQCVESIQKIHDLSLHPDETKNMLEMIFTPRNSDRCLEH

[14] = target: Estrogen receptor (Homo sapiens) (UniProt P03372); experiment: qHTS assay to identify small molecule agonists of the estrogen receptor alpha (ER-alpha) signaling pathway using the BG1 cell line (AID 743079); also: nearly all actives have a fitted effect of over 20% in size
[15] = qHTS assay to identify small molecule antagonists of the estrogen receptor alpha (ER-alpha) signaling pathway using the BG1 cell line (AID 743080; calls by dose curve;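 also: BG1 cells stimulated with 17beta-estradiol alongside compound; series mostly up to about 70 µM; nearly all actives have a fitted effect of over 25% in size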)
In short: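 BG1-Luc-4E2 cells (endogenous full-length ER-alpha, 4xERE luciferase) hormone-starved 5 days in charcoal-stripped FBS, plated 4,000/well for 24 h, then compound plus 17beta-estradiol for 21.5 h at 37 C; ONE-Glo luminescence read.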
% is scaled to controls: 0 for no effect and ±100 for the full control effect.

Nc1ncnc(Nc2ccccc2)n1
inactive: outcome [1] | Potency [2] | Potency [3] | Potency [4] | Potency [5] | Potency [6] | Potency [7] | Potency [8] | outcome [9] | outcome [10] | outcome [11] | outcome [12] | outcome [13] | Potency (Aromatase (Homo sapiens))

CN=C(NC#N)Nc1ccc(C2=NNC(=O)CC2C)cc1 (stereo unspecified)
inactive: outcome [1] | Potency [2] | Potency [3] | Potency [4] | Potency [5] | Potency [6] | Potency [7] | Potency [8] | outcome [9] | outcome [11] | outcome [13] | Potency (Aromatase (Homo sapiens))

Cc1c(I)c(=O)n(-c2ccccc2)n1C
inactive: outcome [1] | Potency [2] | Potency [3] | Potency [4] | Potency [5] | Potency [6] | Potency [7] | Potency [8] | outcome [9] | outcome [10] | outcome [12] | Potency [14] | Potency [15] | outcome [13] | Potency (Aromatase (Homo sapiens))

Cc1cc2cc3c(C)cc(=O)oc3c(C)c2o1
inactive: outcome [1] | Potency [2] | Potency [3] | Potency [4] | Potency [5] | Potency [6] | Potency [7] | Potency [8] | outcome [9] | outcome [11] | outcome [12] | Potency [14] | outcome [13] | Potency (Aromatase (Homo sapiens))

COC(=O)C1CC(=O)C(C(=O)OC)CC1=O (stereo unspecified)
inactive: viability change, negative = cytotoxic [1] -6.7% [at 7.04 µM] | activity change, negative = cytotoxicity [2] -1.23% [at 8.52 µM] | activity, negative = cytotoxicity [3] 6.72% [at 8.53 µM] | activity change, negative = cytotoxicity [4] -1.14% [at 8.55 µM] | activity change, negative = cytotoxicity [5] -11.9% [at 7.04 µM] | viability change, negative = cytotoxic [6] 6.75% [at 8.47 µM] | activity change, negative = cytotoxic [7] 29.4% [at 8.44 µM] | activity, negative = inhibition [8] -0.0159% [at 8.44 µM] | activation [9] -0.929% [at 8.08 µM] | activity, negative = cytotoxicity [11] 10.1% [at 6.72 µM] | activity, negative = inhibition (Aromatase (Homo sapiens)) 8.29% [at 8.47 µM]

CC(=O)c1sc(C)nc1C
inactive: outcome [1] | Potency [2] | Potency [3] | Potency [4] | Potency [5] | Potency [6] | Potency [7] | Potency [8] | outcome [9] | outcome [11] | outcome [13] | Potency (Aromatase (Homo sapiens))

CC(=O)Nc1cccc(C)c1
inactive: outcome [1] | Potency [2] | Potency [3] | Potency [4] | Potency [5] | Potency [6] | Potency [7] | Potency [8] | outcome [9] | outcome [10] | outcome [11] | outcome [12] | Potency [14] | Potency [15] | Potency (Aromatase (Homo sapiens))

Cc1cc(NC(=O)C2=C(O)c3ccccc3S(=O)(=O)N2C)no1
inactive: outcome [1] | Potency [2] | Potency [3] | Potency [4] | Potency [5] | Potency [6] | Potency [7] | Potency [8] | outcome [9] | outcome [13] | Potency (Aromatase (Homo sapiens))

CCC(C=O)CC
inactive: outcome [1] | Potency [2] | Potency [3] | Potency [4] | Potency [5] | Potency [6] | Potency [7] | Potency [8] | outcome [9] | outcome [11] | outcome [13] | Potency (Aromatase (Homo sapiens))

C=Cc1ccccn1
inactive: outcome [1] | Potency [2] | Potency [3] | Potency [4] | Potency [5] | Potency [6] | Potency [7] | Potency [8] | outcome [9] | outcome [13] | Potency (Aromatase (Homo sapiens))

COc1ccc(C2CNC(=O)C2)cc1OC1CCCC1 (stereo unspecified)
inactive: outcome [1] | Potency [2] | Potency [3] | Potency [4] | Potency [5] | Potency [6] | Potency [7] | Potency [8] | outcome [9] | outcome [11] | outcome [13] | Potency (Aromatase (Homo sapiens))

COc1cc2c(cc1OC)[C@@H]1CC(=O)[C@@H](CC(C)C)CN1CC2
active: Potency [2] 23.7 µM | Potency [3] 21.1 µM | Potency [4] 29.8 µM
inactive: outcome [1] | Potency [5] | Potency [6] | Potency [8] | outcome [9] | outcome [10] | outcome [12] | Potency [14] | Potency [15] | outcome [13]

C[Si](C)(C)C
inactive: outcome [1] | Potency [2] | Potency [3] | Potency [4] | Potency [5] | Potency [6] | Potency [7] | Potency [8] | outcome [9] | outcome [11] | outcome [13] | Potency (Aromatase (Homo sapiens))

CCc1ccc(C=O)cc1
inactive: outcome [1] | Potency [2] | Potency [3] | Potency [4] | Potency [5] | Potency [6] | Potency [7] | Potency [8] | outcome [9] | outcome [11] | outcome [13] | Potency (Aromatase (Homo sapiens))

CC(C)C(=O)OCCc1ccccc1
inactive: outcome [1] | Potency [2] | Potency [3] | Potency [4] | Potency [5] | Potency [6] | Potency [7] | outcome [9] | outcome [10] | outcome [11] | outcome [12] | Potency [14] | Potency [15] | outcome [13] | Potency (Aromatase (Homo sapiens))

COCCOCCOCCOCCOCCO
inactive: outcome [1] | Potency [2] | Potency [3] | Potency [4] | Potency [5] | Potency [6] | Potency [7] | Potency [8] | outcome [9] | outcome [11] | outcome [13] | Potency (Aromatase (Homo sapiens))

CCCCCCCC/C=C\CCCCCCCC(=O)OCCCC
inactive: outcome [1] | Potency [2] | Potency [3] | Potency [4] | Potency [5] | Potency [6] | Potency [7] | outcome [9] | outcome [10] | outcome [11] | outcome [12] | Potency [14] | Potency [15] | outcome [13] | Potency (Aromatase (Homo sapiens))

CCCCCCCCCCl
inactive: outcome [1] | Potency [2] | Potency [3] | Potency [4] | Potency [5] | Potency [6] | Potency [7] | Potency [8] | outcome [9] | outcome [11] | outcome [13] | Potency (Aromatase (Homo sapiens))

CC(C)CCCCOC(=O)c1ccccc1C(=O)OCCCCC(C)C
inactive: outcome [1] | Potency [2] | Potency [3] | Potency [4] | Potency [5] | Potency [6] | Potency [8] | outcome [9] | outcome [11] | outcome [13] | Potency (Aromatase (Homo sapiens))
